Data: PubChem BioAssay

What follows are compounds tested against Albumin (Bos taurus) (UniProt P02769) (assay: bovine serum albumin binders on microarray, profiling panel, artefact control for SMM control protein annotation, biochemical, small-molecule microarray, Alexa647 label, 635/667 nm fluorescence (AID 1118;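 further: score merges 667 nm emission intensity and signal-to-noise per printed compound spot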)). Conditions: BSA-A647 binding, fluorescence 635 nm, higher = more signal.
Sequence of Albumin (Bos taurus) (P02769 whole entry, looked up): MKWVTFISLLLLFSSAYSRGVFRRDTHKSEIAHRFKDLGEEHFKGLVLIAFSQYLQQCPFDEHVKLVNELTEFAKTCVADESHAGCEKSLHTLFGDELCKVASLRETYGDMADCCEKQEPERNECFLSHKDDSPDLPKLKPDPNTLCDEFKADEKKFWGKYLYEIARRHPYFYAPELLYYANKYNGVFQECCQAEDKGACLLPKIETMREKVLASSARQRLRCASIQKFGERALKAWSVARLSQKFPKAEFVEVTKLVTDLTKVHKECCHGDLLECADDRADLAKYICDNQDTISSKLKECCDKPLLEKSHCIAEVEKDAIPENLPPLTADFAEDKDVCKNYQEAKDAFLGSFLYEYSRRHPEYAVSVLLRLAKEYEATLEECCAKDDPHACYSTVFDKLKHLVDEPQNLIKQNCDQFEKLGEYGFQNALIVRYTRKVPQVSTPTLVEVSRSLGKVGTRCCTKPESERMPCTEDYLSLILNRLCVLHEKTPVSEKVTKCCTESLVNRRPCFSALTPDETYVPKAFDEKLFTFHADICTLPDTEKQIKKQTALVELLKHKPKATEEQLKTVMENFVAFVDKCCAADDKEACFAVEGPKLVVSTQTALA
`[N-]=[N+]=Nc1ccccc1C[C@@]1(C(=O)N2CCOCC2)N=C(c2ccc(OCCCO)cc2)O[C@@H]1c1ccccc1` was tested, and the composite z-score was 0.847.
`[N-]=[N+]=Nc1ccccc1C[C@]1(C(=O)O)COC(c2ccc(OCCCO)cc2)=N1` showed a composite z-score of 0.638.
`COCCOC(=O)N1C(=O)[C@@]2(c3cc(C#CC4=CCCCC4)ccc31)[C@H](c1ccccc1OCCO)N1[C@H](c3ccccc3)[C@H](c3ccccc3)OC(=O)[C@H]1[C@@H]2C(=O)N1CCN(c2ncccn2)CC1` was tested, and the composite z-score was 0.326.
`O=C1O[C@@H](c2ccccc2)[C@@H](c2ccccc2)N2[C@@H](c3ccc(OCCO)cc3)[C@]3(C(=O)Nc4ccc(C#CC5=CCCCC5)cc43)[C@@H](C(=O)NC[C@H](O)c3ccccc3)[C@H]12` gave a composite z-score of -0.948.
Compound `[N-]=[N+]=Nc1ccccc1C[C@]1(C(=O)NCCN2CCOCC2)COC(c2ccc(OCCCO)cc2)=N1` has a composite z-score of 0.18.
Work on `O=C1OCCC=C[C@H]2OC34C=CCN(Cn5nnc6ccccc65)C(=O)[C@H]3N(CCCO)C(=O)[C@@H]4C12` (stereo not given in full) yielded a composite z-score of -0.841.
With `CC(C)[Si](C#C[Si](C(C)C)(C(C)C)C(C)C)(O[C@H](c1ccccc1)c1cn(Cc2ccccc2)nn1)C(C)C` the composite z-score was -0.0062.
Compound `CC(C)N1C(=O)C[C@@](C(=O)O)(c2ccc([N+](=O)[O-])cc2)[C@H]1c1ccc(CO)cc1` has a composite z-score of -0.795.
Compound `C=CCC(OC(C)=O)[C@@H]1[C@@H](N(Cc2ccc(-c3ccccc3)cc2)C(=O)c2ccc(-c3ccccc3)cc2)c2cc(OCCCO)ccc2N1C(=O)c1ccc2ccccc2c1` (stereo not given in full) has a composite z-score of -0.186.
`COc1ccc([Si](C)(C)[C@@H]2[C@@H](CCO)O[C@]3(C(=O)N(Cc4ccccc4)c4ccc(N5CCOC5=O)cc43)[C@H]2C)cc1` showed a composite z-score of 0.279.
`[N-]=[N+]=Nc1ccccc1C[C@]1(C(=O)NCC(O)CO)COC(c2ccc(OCCCO)cc2)=N1` (stereo not given in full) showed a composite z-score of 0.407.
`CN(C)CCCCCCNC(=O)[C@@H]1C[C@@H]2C(=O)N3CCC[C@H]3C(=O)N2[C@@H]1c1cccc(OCCO)c1` was tested, and the composite z-score was -0.694.
`CCOC(=O)C[C@H]1[C@H](OC(=O)c2cc3ccccc3oc2=O)[C@@H](NC(=O)c2ccccc2)c2cc(OCCCO)ccc2N1C(=O)c1ccccc1` showed a composite z-score of -0.122.
For `O=C1C2C=CC(C(O)c3cccc(O)c3)N(Nc3ccc([N+](=O)[O-])cc3)C2C(=O)N1c1ccccc1` (stereo not given), the composite z-score was 0.477.
`C=CC[C@@]1(C(=O)NCCCOC)N=C(c2ccc(OCCCO)cc2)O[C@@H]1c1ccccc1` was tested, and the composite z-score was 0.8.
`CCCCC(=C=CC[C@H](O)c1ccc(OCCO)cc1)CCO` was tested, and the composite z-score was 0.837.
For `C=C(C(=O)CC[C@H](OC(=O)c1ccccc1-c1ccccc1C(=O)O)c1cccc(OCCO)c1)C(C)C`, the composite z-score was 0.688.
`COC(=O)[C@]1(CCS(=O)(=O)c2ccccc2)N=C(c2ccc(OCCCO)cc2)O[C@@H]1c1ccccc1N=[N+]=[N-]` gave a composite z-score of -0.325.
Compound `C=C(/C(=C/C[C@H](OC(=O)c1ccncc1)c1ccc(CO)o1)c1cnc2ccccc2c1)C(C)C` has a composite z-score of 0.702.
Compound `CC[C@@H]1C=C(C(=O)O)[C@H](c2ccc(C#N)cc2)N1S(=O)(=O)c1ccc(C)cc1` has a composite z-score of 0.173.
With `CCCCCCCCCCC(O)C1C=CC2C(=O)N(c3ccccc3)C(=O)C2N1Nc1ccc(C#N)cc1` (stereo not given) the composite z-score was 0.957.
With `CC[C@@H]1C=C(C(=O)O)[C@H](c2ccccc2)N1S(=O)(=O)c1ccc(C)cc1` the composite z-score was 1.08.
`O=C1O[C@H](c2ccccc2)[C@H](c2ccccc2)N2[C@H]1[C@@H](C(=O)O)[C@]1(C(=O)Nc3ccc(C#CCCO)cc31)[C@H]2c1ccccc1OCCO` gave a composite z-score of 0.713.
`O=C1C2C=CC(C(O)c3ccco3)N(Nc3ccccc3F)C2C(=O)N1c1ccccc1` (stereo not given) gave a composite z-score of 0.963.
`COc1ccc([Si](C)(C)[C@@H]2[C@@H](CCO)O[C@]3(C(=O)N(Cc4cccc(NC(=O)[C@H](C)O)c4)c4ccccc43)[C@H]2C)cc1` showed a composite z-score of 0.6.
`CC(C)N1C(=O)C[C@@](C(=O)NC2CC2)(c2ccc([N+](=O)[O-])cc2)[C@H]1c1ccc(CO)cc1` showed a composite z-score of -1.1.
`Oc1ccc2cc[n+](Cc3cc4c(cc3Br)OCO4)cc2c1` showed a composite z-score of -1.19.
`CCOC(=O)C[C@H]1[C@H](OC(=O)c2ccc(-c3ccccc3)cc2)[C@@H](NC(=O)CC(C)C)c2cc(OCCCO)ccc2N1C(=O)c1ccc2ccccc2n1` gave a composite z-score of 0.363.
Work on `CCCCC(CC)C(O)C1C=CC2C(=O)N(c3ccccc3)C(=O)C2N1Nc1ccccc1F` (stereo not given) yielded a composite z-score of 0.468.
Work on `CCOC(=O)C[C@H]1[C@H](OC(=O)c2ccccc2-c2ccccc2)[C@@H](NC(=O)c2ccc3ccccc3n2)c2cc(OCCCO)ccc2N1C(=O)Cc1ccc(OC)cc1` yielded a composite z-score of 0.505.
Compound `COCCCNC(=O)[C@@]1(CCC(=O)OC(C)(C)C)N=C(c2ccc(OCCCO)cc2)O[C@H]1c1ccccc1N=[N+]=[N-]` has a composite z-score of 0.945.
Compound `OCCCC1=CC(c2ccc(CN3CCCC3)cc2)N(Cc2cc3c(cc2Br)OCO3)CC1` (stereo not given) has a composite z-score of -0.715.
With `CCOC(=O)C[C@H]1[C@H](OC(=O)Cc2ccc3c(c2)OCO3)[C@@H](NC(=O)C2CCCCC2)c2cc(OCCCO)ccc2N1C(=O)c1ccccc1` the composite z-score was 0.869.
Work on `COCC(=C=CC[C@H](O)c1ccccc1OCCO)C[C@H](O)c1ccccn1` yielded a composite z-score of 0.519.
Compound `[N-]=[N+]=NCc1ccccc1[C@@H]1OC(c2ccc(OCCCO)cc2)=N[C@]1(CCS(=O)(=O)c1ccccc1)C(=O)O` has a composite z-score of 0.951.
